Experimental findings from PubChem BioAssay (Tox21) are described below.

Test [1] is described as follows: qHTS assay to identify small molecule antagonists of the constitutive androstane receptor (CAR) signaling pathway - cell viability counter screen (AID 1224837). Further: nearly all actives have a fitted effect of over 45% in size. Further: potency means the concentration at half of the fitted maximal effect. A digest of the protocol:
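Cells are seeded, rested 4 hr at 37 C/5% CO2, dosed with compound (15-point series) and 50 nM CITCO, incubated a further 23 hr, and then CellTiter-Fluor reagent is added before fluorescence is read. The line is HepG2 with stable hCAR and CYP2B6-2.2kb.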

Test [2] addresses Nuclear receptor subfamily 1 group I member 3 (Homo sapiens) (UniProt Q14994). The test can be described thus: qHTS assay to identify small molecule antagonists of the constitutive androstane receptor (CAR) signaling pathway (AID 1224838).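 Further: HepG2 cells stably expressing hCAR with CYP2B6 luciferase reporter stimulated by CITCO; nearly all actives have a fitted effect of over 40% in size.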 Further: potency means the concentration at half of the fitted maximal effect. Put shortly: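 Luminescence from a CYP2B6-2.2kb promoter reporter in hCAR-expressing HepG2 cells reflects CAR signaling. Cells received compounds at 15 concentrations and 50 nM CITCO (final), then incubated 24 h at 37 C/5% CO2.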

Test [3] has the same target. Briefly: qHTS assay to identify small molecule agonists of the constitutive androstane receptor (CAR) signaling pathway (AID 1224839). Further: nearly all actives have a fitted effect of over 15% in size. Further: potency means the concentration at half of the fitted maximal effect.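 On activation: HepG2 cells stably carrying human CAR and a CYP2B6 luciferase reporter.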 Put shortly:
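Double-stable HepG2 cells (hCAR, CYP2B6-2.2kb) seeded 4 h before compound addition. Exposure 24 h with 0.75 uM PK11195 final. Luciferase detected by ONE-Glo.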

A short description of test [4]: qHTS assay to identify small molecule antagonists of the estrogen related receptor signaling pathway with the pleiotropic PPARgamma coactivator (PGC) from Tox21 10K library - cell viability counter screen (AID 1224840; active means well fitted cell-killing curve with a large enough effect in the repeat runs, not every such curve was filed as active; further: nearly all actives have a fitted effect of over 40% in size; further: potency means the concentration at half of the fitted maximal effect). Put shortly: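 Cell viability is measured by CellTiter-Fluor fluorescence in PGC/ERR cells that receive compounds after a 6-hour attachment period and are then incubated 17.5 hours at 37 C.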
On the technique in general: In qHTS, concentration-response curves come from the screen itself.

Test [5] is described as follows: qHTS assay to identify small molecule antagonists of the estrogen related receptor signaling pathway with the pleiotropic PPARgamma coactivator (PGC) from Tox21 10K library (AID 1224841; call rule not given here; further: actives are mostly falling curves and most rising ones were filed inactive; nearly all actives have a fitted effect of over 50% in size). Put shortly:
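Cells stably carrying the PGC/ERR reporter, seeded at 2,000 per well, received pin-transferred compounds 6 h post-plating. Exposure lasted 18 h at 37 C. Signal: One-Glo luminescence.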

A short description of test [6]: qHTS assay to identify small molecule agonists of the estrogen related receptor signaling pathway with the pleiotropic PPARgamma coactivator (PGC) from Tox21 10K library (AID 1224842). Further: nearly all actives have a fitted effect of over 15% in size. A digest of the protocol:
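PGC/ERR reporter cell line, 2,000 cells per well, incubated 6 h at 37 C before 23 nL compound in DMSO was added. After 18 h at 37 C, One-Glo luminescence read following 30 min at room temperature.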

Test [7] has as its target Thyrotropin receptor (Homo sapiens) (UniProt P16473). Briefly: qHTS assay to identify small molecule agonists of the thyroid stimulating hormone receptor (TSHR) signaling pathway (AID 1224843; calls by dose curve; further: nearly all actives have a fitted effect of over 45% in size). Put shortly:
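HEK293/TSHR, 800 cells/well; cpd 30 min RT; add cAMP-d2 + anti-cAMP-cryptate, 1 h RT; fluorescence read on plate reader. 15-pt titration, n=3.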

The nature of test [8]: qHTS assay to identify small molecule agonists of the hypoxia (HIF-1) signaling pathway - cell viability counter screen (AID 1224844; calls by dose curve; further: nearly all actives have a fitted effect of over 50% in size; further: potency means the concentration at half of the fitted maximal effect). Put shortly:
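Viability counter screen: HRE-bla ME-180 cells plated 5 hrs before compound addition, treated 17 hrs at 37C and 5% CO2, then CellTiter-Glo added after the FRET reporter read; luminescence after 30 min.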

A short description of test [9]: qHTS assay to identify small molecule agonists of H2AX (AID 1224845; active means well fitted activation curve with a large enough effect in the signal ratio in the repeat runs, not every such curve was filed as active; the % refers to the signal ratio; further: potency means the concentration at half of the fitted maximal effect). A digest of the protocol: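 Wild-type CHO-K1 cells, plated overnight, exposed 3hr at 37C to 15 concentrations (0.76% DMSO final). Lysed, then HTRF anti-pH2AX (S139) cryptate and anti-H2AX-d2 antibodies, 24 hr room temperature; 665/620 nm emission read.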
A short description of test [10]: qHTS assay to identify small molecule agonists of the hypoxia (HIF-1) signaling pathway (AID 1224846; active means well fitted activation curve with a large enough effect in the signal ratio in the repeat runs, not every such curve was filed as active; the % refers to the signal ratio). A digest of the protocol:
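Agonist mode reporter screen. ME-180 cells stably expressing bla under HRE control received test compounds in DMSO for 17 hrs (37C, 5% CO2), and beta-lactamase activity was then detected with the CCF4-AM FRET substrate.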

The nature of test [11]: qHTS assay to identify small molecule agonists of H2AX - cell viability counter screen (AID 1224847; calls by dose curve; further: nearly all actives have a fitted effect of over 30% in size; further: potency means the concentration at half of the fitted maximal effect). Put shortly:
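Quantitative HTS viability measurement: CHO-K1 wild-type cells in serum (10% FBS) medium, short 3 hr drug exposure at 37C with 0.76% DMSO, CellTiter-Glo luminescent detection.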

Test [12] in a line: qHTS assay to identify small molecule antagonists of the estrogen related receptor (ERR) signaling pathway from Tox21 library (AID 1224848). Further: nearly all actives have a fitted effect of over 50% in size. A digest of the protocol: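 Compounds dissolved in DMSO are pin-transferred onto ERR reporter cells (2,000 per well) that have settled for 6 h at 37 C. Plates then incubate 18 h at 37 C before ONE-Glo luciferase reagent and a luminescence read 30 min later.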

The nature of test [13]: qHTS assay to identify small molecule agonists of the estrogen related receptor (ERR) signaling pathway from Tox21 library (AID 1224849; calls by dose curve; further: nearly all actives have a fitted effect of over 15% in size). Particulars: ERR reporter cell line, ONE-Glo luciferase, 18 h. A digest of the protocol:
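Quantitative HTS in agonist format: NTP ERR cell line, compounds transferred in DMSO after 6 h plating, 18 h incubation at 37 C, ONE-Glo luminescence endpoint.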

Test [14] can be described thus: qHTS RealTime-Glo MT Cell Viability Assay in HepG2 cells - 24 hour (AID 1224867). Further: nearly all actives have a fitted effect of over 50% in size. A digest of the protocol:
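Real-time, nonlytic viability: 600 HepG2 cells/well mixed with NanoLuc enzyme plus prosubstrate; 5 h settle, compound (DMSO) added by pintool; luminescence monitored over 40 h at 37 C.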

Test [15] is described as follows: qHTS RealTime-Glo MT Cell Viability Assay in HEK293 cells - 32 hour (AID 1224868). Further: nearly all actives have a fitted effect of over 50% in size. Further: potency means the concentration at half of the fitted maximal effect. Put shortly: (§1)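 Cells + reagent dispensed (600 cells/well, HEK293) → 5 h at 37 C/5% CO2 → 23 nL compound in DMSO pinned → 40 h at 37 C → luminescence read at 0, 8, 16, 24, 32, 40 h.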
Test [16] can be described thus: qHTS RealTime-Glo MT Cell Viability Assay in HepG2 cells - 40 hour (AID 1224870). Further: nearly all actives have a fitted effect of over 50% in size. Further: potency means the concentration at half of the fitted maximal effect. Put shortly:
(§2)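 HepG2 cells (600/well) mixed with RealTime-Glo MT reagent, settled 5 h at 37 C/5% CO2 before compound addition. Nonlytic NanoLuc luminescence from viable-cell prosubstrate reduction read repeatedly during 40 h treatment at 37 C.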

A short description of test [17]: A CellTox Green Cytotoxicity Assay to monitor cytotoxicity in HEK293 cells - 40 hour (AID 1224871). Further: nearly all actives have a fitted effect of over 45% in size. Further: potency means the concentration at half of the fitted maximal effect. A digest of the protocol: (§3)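 Dead-cell fluorescence measured kinetically: asymmetric cyanine dye, HEK293, 600 cells/well, 5 h settle, 23 nL cpd/DMSO, 37 C, reads 0–40 h every 8 h.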
The nature of test [18]: qHTS RealTime-Glo MT Cell Viability Assay in HEK293 cells - 16 hour (AID 1224872). Further: nearly all actives have a fitted effect of over 50% in size. Further: potency means the concentration at half of the fitted maximal effect. Put shortly:
as §1

Test [19] in a line: qHTS RealTime-Glo MT Cell Viability Assay in HepG2 cells - 8 hour (AID 1224873). Further: nearly all actives have a fitted effect of over 55% in size. A digest of the protocol:
as §2

A short description of test [20]: A CellTox Green Cytotoxicity Assay to monitor cytotoxicity in HEK293 cells - 0 hour (AID 1224869). Further: nearly all actives have a fitted effect of over 50% in size. Put shortly:
as §3

Structures are written as SMILES. “And” between values parts separate entries of the source, which are not always exact repeats. Equal entries are not always repeated. Records with an inconclusive call do not appear. Some compounds were tested as several samples or in several runs, with calls that do not always agree. The source made the active and inactive calls. Unless noted, the call rests on the fitted dose curve; in most records, active means well fitted curve in the direction sought with a large enough effect in the repeat runs; inconclusive means weak or mixed curves; inactive means no such curve, though single readings can be large; an effect the other way counts as inactive or inconclusive.
On the % scale 0 is the no-effect control and ±100 the full control effect.

Sequence of Thyrotropin receptor (Homo sapiens) (P16473 whole entry, looked up): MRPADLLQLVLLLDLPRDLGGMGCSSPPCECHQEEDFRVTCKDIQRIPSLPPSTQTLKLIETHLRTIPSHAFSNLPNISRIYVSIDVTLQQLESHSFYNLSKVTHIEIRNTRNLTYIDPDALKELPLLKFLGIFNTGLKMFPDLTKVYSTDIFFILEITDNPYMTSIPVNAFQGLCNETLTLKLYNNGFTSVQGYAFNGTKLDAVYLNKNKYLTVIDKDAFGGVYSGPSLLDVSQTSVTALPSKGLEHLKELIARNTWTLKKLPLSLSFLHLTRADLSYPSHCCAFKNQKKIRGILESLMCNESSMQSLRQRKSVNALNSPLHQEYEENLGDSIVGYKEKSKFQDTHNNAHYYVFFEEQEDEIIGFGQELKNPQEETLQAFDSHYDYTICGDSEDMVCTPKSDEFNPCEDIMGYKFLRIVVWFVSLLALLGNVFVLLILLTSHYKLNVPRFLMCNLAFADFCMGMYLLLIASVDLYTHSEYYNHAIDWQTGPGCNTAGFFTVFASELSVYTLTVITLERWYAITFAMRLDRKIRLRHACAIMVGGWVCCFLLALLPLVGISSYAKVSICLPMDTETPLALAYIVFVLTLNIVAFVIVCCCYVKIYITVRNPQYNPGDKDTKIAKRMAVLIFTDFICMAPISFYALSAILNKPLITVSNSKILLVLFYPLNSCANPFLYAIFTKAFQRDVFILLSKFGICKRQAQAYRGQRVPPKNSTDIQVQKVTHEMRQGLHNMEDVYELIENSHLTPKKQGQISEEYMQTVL
Sequence of Nuclear receptor subfamily 1 group I member 3 (Homo sapiens) (Q14994 whole entry, looked up): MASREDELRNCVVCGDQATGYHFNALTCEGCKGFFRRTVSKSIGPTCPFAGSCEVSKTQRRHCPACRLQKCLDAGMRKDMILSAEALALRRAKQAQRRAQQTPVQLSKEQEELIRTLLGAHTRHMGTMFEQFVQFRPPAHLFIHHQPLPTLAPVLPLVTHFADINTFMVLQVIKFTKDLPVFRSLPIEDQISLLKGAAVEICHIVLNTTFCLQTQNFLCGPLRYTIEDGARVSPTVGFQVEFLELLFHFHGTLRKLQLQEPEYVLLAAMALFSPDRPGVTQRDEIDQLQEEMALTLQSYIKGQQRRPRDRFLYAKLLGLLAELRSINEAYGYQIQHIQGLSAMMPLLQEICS

As for `COCC(=O)N(c1c(C)cccc1C)C(C)C(=O)OC` (centres undefined), the Potency entry in test [1], in [2], in [3], in test [4], in [5] and in test [6] was “inactive” each time. For the same molecule, the Potency entry in test [7], in test [8], in test [9], in test [11], in test [12] and in test [14] was “inactive” throughout. In addition, the Potency result in test [15], in [16], in [17], in test [18] and in test [19] was “inactive” in each case. In test [10], the outcome was inactive. Further, the activity change, positive = activation in test [13] (at 42.5 µM (top of the series)) is 5.38% (inactive); in test [13] (at 92.4 µM (top of the series)), 1.31% (inactive) and 1.04% (inactive).
Regarding `CC[n+]1ccccc1`, the Potency entry in [1], in [4], in test [7], in [8], in test [9] and in test [14] was “inactive” throughout. For the same molecule, the Potency entry in [20], in test [17], in test [18] and in test [19] was “inactive” each time. In [10], the outcome was inactive. The Potency entry in test [11] was “inactive and 1.26 µM (active)”; in [15] it was “inactive and 38.6 µM (active)”; in test [16], “inactive and 34.8 µM (active)”.
As for `Oc1ccccc1-c1ccccc1`, the Potency entry in test [1], in test [2], in [4], in test [8], in [9] and in test [11] was “inactive” each time. Moreover, the Potency result in test [14], in test [15], in test [20], in [16], in test [17] and in test [18] was “inactive” throughout. Further, the Potency result in test [19] is “inactive”. The Potency result in [3] was “inactive and 35.2 µM (active)”. In test [10], the result was inactive.
For `COc1ccc(N)cc1`, the Potency result in [1], in test [4], in test [7], in test [8], in [11] and in test [14] was “inactive” each time. Moreover, the Potency entry in test [15], in [16], in [17], in [18] and in test [19] was “inactive” in each case. Also, in test [9], the Potency was 99.1 µM (active) and 89.8 µM (active). Further, the molecule was called inactive in test [10].
For `CCCCCCCCCCCC(=O)O`, the Potency entry in test [1], in test [4], in test [7], in test [8], in [9] and in test [11] was “inactive” throughout. Also, the Potency result in [14], in [15], in [20], in test [16], in [17] and in test [18] was “inactive” in each case. Also, the Potency entry in [19] is “inactive”. Besides, in [10], the call was inactive.
Consider `C=CCOC(Cn1ccnc1)c1ccc(Cl)cc1Cl` (centres undefined), for which the Potency in test [1] was 61.1 µM (active); in test [2] it was 38.7 µM (active) and 48.6 µM (active) and inactive; in test [4], 48.6 µM (active) and inactive; in test [8], 39 µM (active) and inactive; in test [11], 113 µM (active) and inactive; in [15] it was 21.9 µM (active) and 38.9 µM (active). Also, the Potency in [17] was 55.1 µM (active) and inactive; in test [18], 43.8 µM (active). For the same molecule, the Potency entry in [7], in test [14], in [20], in [16] and in [19] was “inactive” throughout.
In the case of `O=P1(N(CCCl)CCCl)NCCCO1` (centres undefined), the Potency result in [1], in [2], in test [3], in [4], in [5] and in test [6] was “inactive” throughout. The Potency entry in [7], in test [8], in [9], in [11], in test [12] and in [14] was “inactive” in each case. Also, the Potency result in [15], in test [20], in [16], in test [17], in [18] and in [19] was “inactive” in each case. Besides, the activity change, positive = activation was -7.16% (inactive) in test [13] (at 42.5 µM (top of the series)); -1.25% (inactive) and 0.0597% (inactive) in [13] (at 92.4 µM (top of the series)).
